This passage reports inhibition results from PubChem BioAssay AID686996 (Broad Institute, 2013).

The term inhibition denotes the change of the read-out against control, counted positive when it falls.

Structures are written as SMILES. “And” between values parts separate entries of the source, which are not always exact repeats. Equal entries are not always repeated. The whole screen tested about 350,000 compounds, of which about 1,900 (0.54%) were called active.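 Rule for the calls: active = mean inhibition across replicates at least about 35%, with every replicate also reaching that limit (limit read from the data); inconclusive = only one of the two criteria met; inactive = neither criterion met.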 Shown is part of a subset that was picked to be rich in actives. More than one record can exist for a structure, and the calls need not agree.

Caspase-6 (Homo sapiens), sequence (P55212 24-179 limits assumed): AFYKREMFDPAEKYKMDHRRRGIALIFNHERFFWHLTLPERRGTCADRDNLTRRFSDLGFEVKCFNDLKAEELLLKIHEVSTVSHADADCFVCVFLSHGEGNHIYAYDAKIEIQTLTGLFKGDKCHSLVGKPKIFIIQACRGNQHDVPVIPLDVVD
Caspase-6 (Homo sapiens), sequence (P55212 194-293 limits assumed): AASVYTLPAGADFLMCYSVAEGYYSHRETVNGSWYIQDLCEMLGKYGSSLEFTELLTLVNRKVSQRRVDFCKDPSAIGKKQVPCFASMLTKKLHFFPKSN

The assay addresses Caspase-6 (Homo sapiens) (UniProt P55212). Put plainly: human caspase-6 inhibitors, primary screen, biochemical, VEID-R110 fluorescence, single point, set 2 (AID 686996).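 Note: 0% = median of neutral control wells and 100% = no fluorescence left.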 To be noted: purified caspase-6, Z-VEID-R110 cleavage fluorescence; at 12.5 µM; stronger effect = higher value.
Turning to `CC(C)c1ccc(C=NNc2ccc([N+](=O)[O-])cn2)cc1`, the inhibition is -4.08% (inactive).

In the case of `O=C(O)c1ccc(NS(=O)(=O)c2cccc3nsnc23)cc1`, the inhibition was 4.06% (inactive).

Take `CC(C)NC(=O)Nc1ccc2c(c1)C(=O)N([C@@H](C)CO)C[C@H](C)[C@H](CN(C)C(=O)NC1CCCCC1)OCCCC[C@@H](C)O2`: the inhibition is 1.72% (inactive).

In the case of `NC1=CC(=O)C(=O)c2cccnc21`, the inhibition is 93.8% (active).

`C[C@@H]1CN([C@H](C)CO)C(=O)Cc2cc(NC(=O)Cc3ccccc3)ccc2O[C@H]1CN(C)S(=O)(=O)c1cccs1`: the inhibition is -1.84% (inactive).

Take `CCC(=O)N1[C@H](C(=O)NC2CCC2)[C@@H](CO)[C@@H]2Cn3c(cccc3=O)[C@@H]21`: the inhibition was 0.371% (inactive).

Take `CC(C)(C)[S@](=O)N1Cc2cc(C(=O)N3CCCCC3)nc(-c3cccc(-c4ccccc4F)c3)c2[C@@H]1CCO`: the inhibition is -3.88% (inactive).

Consider `Cc1ccccc1NC(=O)Cn1c(=O)n(CC2CCCO2)c(=O)c2ccccc21` (stereo not given), for which the inhibition was 6.2% (inactive).

Turning to `O=C(C1CCC1)N1CC[C@@H]2[C@H]1c1cc(C#Cc3ccc(F)cc3)ccc1N[C@@H]2CO`, the inhibition was 1.04% (inactive).

As to `C[C@H]1CN([C@@H](C)CO)C(=O)Cc2cc(NS(=O)(=O)c3ccccc3)ccc2O[C@@H]1CN(C)Cc1ccc(C(=O)Nc2ccccc2N)cc1`, the inhibition was 39.7% (active).

`O=C(CN1CCN(S(=O)(=O)c2cc(Cl)ccc2Cl)CC1)c1ccc(O)c(O)c1`: the inhibition is 35.7% (active).

In the case of `C[C@H](CO)N1C[C@H](C)[C@@H](CN(C)Cc2cccc(F)c2)Oc2cc(C#CC3CC3)ccc2S1(=O)=O`, the inhibition was 0.411% (inactive).

`O=C(CCS(=O)(=O)c1ccc(Br)cc1)NCCc1ccc(Cl)cc1`: the inhibition is 49% (active).

Regarding `C[C@@H]1CN([C@H](C)CO)S(=O)(=O)c2ccc(C#C[C@@H](C)O)cc2O[C@H]1CN(C)C(=O)CC1CC1`, the inhibition is 0.478% (inactive).

With `CCN=c1sc(C(=O)Nc2ccccc2)c(C)n1CC`, the inhibition is 67.5% (active).

In the case of `O=S(=O)(N[C@H]1CC[C@@H](CCNS(=O)(=O)c2ccccc2Cl)O[C@@H]1CO)c1ccccc1`, the inhibition was 1.46% (inactive).

On to `O=C1OC(/C=C/c2ccccc2)=NC/1=C/c1ccco1`, for which the inhibition was 38.7% (active).

With `COc1cc(/C=C/C(=O)OCC(=O)NC(=O)NCc2ccccc2)ccc1OCC#N`, the inhibition was 0.201% (inactive).

Regarding `COc1cc(C(=O)NCC(c2ccco2)N2CCCC2)ccc1OCc1ccccc1` (stereo not given), the inhibition was -1.23% (inactive).

`CCOc1ccccc1NC(=O)Cc1cccs1`: the inhibition is 39.6% (active).

`CCNC(=O)C[C@@H]1CC[C@H]2[C@@H](COc3ccc(NC(=O)NC(C)C)cc3C(=O)N2C)O1`: the inhibition is 0.619% (inactive).

In the case of `COc1ccc(Cl)cc1N(CC(=O)N1CCCCC1)S(C)(=O)=O`, the inhibition is 5.56% (inactive).

Turning to `N#CC1=C(N)Oc2c(ccc3cccnc23)C1c1ccncc1` (stereo not given), the inhibition is 3.1% (inactive).

With `Cc1cc(C(=O)CCC(=O)NNC(=O)c2ccccc2O)c(C)s1`, the inhibition is 4.5% (inactive).

For the compound `COc1ccc(C(=O)/C=C/c2ccc(-c3ccccc3)cc2)cc1CSCC(=O)O`, the inhibition is 63.7% (active).

Regarding `COC(=O)C[C@@H]1CC[C@@H]2[C@@H](COc3ccc(NC(=O)C4CCOCC4)cc3C(=O)N2C)O1`, the inhibition is -2.32% (inactive).

As for `O=C(Nc1cccc(F)c1)c1cc(-c2ccco2)nc2ccccc12`, the inhibition is -7.91% (inactive).

As to `C[C@@H]1CCCCO[C@@H](CN(C)Cc2ccccc2)[C@H](C)CN([C@H](C)CO)C(=O)c2cc(NS(=O)(=O)c3cccs3)ccc2O1`, the inhibition was -0.17% (inactive).

Regarding `COc1ccccc1C#Cc1cnc2c(c1)C(=O)N([C@@H](C)CO)C[C@H](C)[C@@H](CN(C)C(=O)CC1CC1)O2`, the inhibition is -4.85% (inactive).

On to `Cc1ccc(S(=O)(=O)/N=C2\C=C(NS(=O)(=O)c3ccc(C)cc3)C(=O)c3ccccc32)cc1`, for which the inhibition was 62.8% (active).

For `CO[C@@H]1CN(C)C(=O)c2ccc(NS(=O)(=O)c3cccc(C)c3)cc2OC[C@@H](C)NC[C@H]1C`, the inhibition is -0.731% (inactive).

Consider `COc1c(O)cc2oc(-c3ccc(O)c(O)c3)cc(=O)c2c1O`, for which the inhibition was 39.1% (active).

As for `C[C@@H]1CCCCO[C@@H](CN(C)S(=O)(=O)c2ccccc2)[C@@H](C)CN([C@@H](C)CO)C(=O)c2cc(NS(=O)(=O)c3cn(C)cn3)ccc2O1`, the inhibition is 2.27% (inactive).

As for `CC(C)(O)C#Cc1ccc([C@H]2[C@@H](CO)N3CCCCN(C(=O)c4ccncc4)C[C@H]23)cc1`, the inhibition was 1.18% (inactive).

On to `COc1ccc(-c2cc(=O)oc3cc(OCC(=O)N[C@@H](Cc4c[nH]c5ccccc45)C(=O)O)ccc23)cc1`, for which the inhibition is 5.8% (inactive).

As for `O=C(CCC(=O)c1ccccc1)NCc1cccc(C(F)(F)F)c1`, the inhibition was -0.291% (inactive).

`C[C@@H]1CN([C@@H](C)CO)C(=O)c2cccc(NC(=O)Nc3ccc4c(c3)OCO4)c2O[C@H]1CN(C)C(=O)Nc1cccc2ccccc12`: the inhibition was -2.55% (inactive).

`Cc1cc(C=O)c(C)n1-c1ccc(NC2CCCCC2)c([N+](=O)[O-])c1`: the inhibition is -0.869% (inactive).

Take `O=C(C[C@H]1CC[C@@H](NC(=O)Nc2ccc(F)cc2)[C@H](CO)O1)NCc1cccc(F)c1`: the inhibition was -1.29% (inactive).

In the case of `Cc1ccc(S(=O)(=O)N[C@@H]2CC[C@H](CCn3cc(C4(O)CCCC4)nn3)O[C@H]2CO)cc1`, the inhibition was -2.61% (inactive).

As to `CN(CCOc1ccccc1)C(=O)c1cc(-c2ccco2)nc2ccccc12`, the inhibition was 4.78% (inactive).

Turning to `CCCN1[C@H](C(=O)N2CCCCC2)[C@@H](CO)[C@@H]2Cn3c(ccc(-c4ccccc4F)c3=O)[C@@H]21`, the inhibition was 1.71% (inactive).

Turning to `Cc1cccc(NC(=S)NCc2ccc3[nH]c4c(c3c2)CCCC4)c1`, the inhibition was -0.948% (inactive).

Consider `CC(=O)N1c2ccc(S(=O)(=O)N3CCC(C(=O)NCc4ccc(F)cc4)CC3)cc2CC1C` (stereo not given), for which the inhibition was 22.3% (inactive).

In the case of `O=C(C[C@@H]1CC[C@H]2[C@@H](COC[C@H](O)CN2C(=O)Nc2ccccc2)O1)NCCc1ccncc1`, the inhibition was 2.19% (inactive).

As for `CC(Oc1ccc2c(-c3ccccc3)cc(=O)oc2c1)C(=O)NC(Cc1c[nH]c2ccccc12)C(=O)O` (stereo not given), the inhibition is 5.42% (inactive).

For `O=C(Nc1ccc(-c2ccccc2)cc1)[C@@H]1[C@@H](CO)[C@@H]2Cn3c(cccc3=O)[C@H]1N2Cc1ccncc1`, the inhibition is 0.424% (inactive).

`Cc1ccc(S(=O)(=O)Nc2ccc3c(c2)C(=O)N(C)[C@H]2CC[C@H](CC(=O)O)O[C@H]2CO3)cc1`: the inhibition was 0.009% (inactive).

Take `CCC(=O)N(C)C[C@H]1Oc2ncc(C#Cc3cccnc3)cc2C(=O)N([C@H](C)CO)C[C@H]1C`: the inhibition is 2.38% (inactive).

`COc1ccccc1NC(=O)N1C[C@H](O)COC[C@H]2O[C@H](CC(=O)NCCc3ccccc3)CC[C@@H]21`: the inhibition is 1.79% (inactive).

Consider `CNS(=O)(=O)c1cccc(C(=O)OCC(=O)N2c3ccccc3NC(=O)C2(C)C)c1`, for which the inhibition is 35.9% (active).

Regarding `C/C=C/c1ccc([C@H]2[C@@H](CO)N(C(C)=O)[C@H]2CNC(=O)c2ccncc2)cc1`, the inhibition is -0.501% (inactive).

Turning to `CCN1[C@@H]2Cn3c(ccc(C4=CCCCC4)c3=O)[C@H]1[C@@H](C(=O)N1CCCCC1)[C@@H]2CO`, the inhibition was 1.04% (inactive).

`C[C@@H]1CN([C@H](C)CO)C(=O)Cc2cc(NC(=O)NC3CCCCC3)ccc2O[C@H]1CN(C)S(=O)(=O)c1ccc(Cl)cc1`: the inhibition was 0.436% (inactive).

Take `CC(=O)N(C1=C(Cl)C(=O)c2ccccc2C1=O)c1ccc(C(=O)O)cc1`: the inhibition was 91% (active).

With `C=CCn1c(=S)[nH]c2scc(-c3ccco3)c2c1=O`, the inhibition was 80.7% (active).

Consider `O=C1C=CCCN1C(=O)/C=C/c1ccc(F)cc1`, for which the inhibition is 6.28% (inactive).

Consider `COc1ccc(NC(=O)N(C)C[C@H]2OCCCC[C@H](C)Oc3ccc(NS(C)(=O)=O)cc3C(=O)N([C@H](C)CO)C[C@@H]2C)cc1`, for which the inhibition is -0.91% (inactive).

Consider `Cc1cc(/C=C2\SC(=O)N(C)C2=O)c(C)n1-c1cccc(C(=O)O)c1`, for which the inhibition is 39.2% (active).

Consider `Cc1cccc(-c2ccc(C3[C@@H]4CN(C(=O)Nc5ccc(C(F)(F)F)cc5)C[C@H]3N4)cc2)c1` (stereo not given in full), for which the inhibition was 17.5% (inactive) and -2.54% (inactive).

For the compound `C[C@@H]1CCCCO[C@H](CN(C)S(=O)(=O)c2ccc(Cl)cc2)[C@H](C)CN([C@H](C)CO)C(=O)c2cc(NC(=O)NC3CCCCC3)ccc2O1`, the inhibition is -2.73% (inactive).

`C[C@H](O)C#Cc1ccc([C@@H]2[C@H](CO)N3CCCCN(CC4CC4)C[C@@H]23)cc1`: the inhibition was 4.05% (inactive).

As to `COc1ccc(S(=O)(=O)/N=C2\C=C(NS(=O)(=O)c3ccccc3)C(=O)c3ccccc32)cc1`, the inhibition was 55.8% (active).

Consider `C[C@H](CO)N1C[C@H](C)[C@H](CN(C)S(C)(=O)=O)Oc2ccc(NC(=O)CCCN(C)C)cc2C1=O`, for which the inhibition is -7.82% (inactive).

As to `CCO[C@H]1OC(C(=O)N2CCOCC2)=C[C@@H](c2ccc3c(c2)OCO3)[C@@H]1CCCO`, the inhibition is 38.4% (active) and 1.81% (inactive).

Take `O=C(C[C@H]1CC[C@@H](NC(=O)c2ccncc2)[C@@H](CO)O1)Nc1ccccc1`: the inhibition is 1.11% (inactive).

In the case of `COC(=O)c1ccc(COc2ccc(/C=C/C(=O)c3ccc(OC)c(CSCC(=O)O)c3)cc2OC)cc1`, the inhibition is 41% (active).

As for `CCOc1ccc(OCC)c(NC(=O)CCS(=O)(=O)c2ccc(C)cc2)c1`, the inhibition is 0.288% (inactive).

`C[C@@H]1CCCCO[C@@H](CN(C)C(=O)Nc2ccc(C(F)(F)F)cc2)[C@H](C)CN([C@H](C)CO)C(=O)c2cc(NC(=O)c3ccccc3)ccc2O1`: the inhibition is -0.72% (inactive).

On to `C[C@@H]1CN([C@@H](C)CO)C(=O)c2cc(NS(=O)(=O)c3ccc(Cl)cc3)ccc2O[C@H]1CN(C)S(=O)(=O)c1cn(C)cn1`, for which the inhibition was -0.705% (inactive).

Take `C[C@H]1CN([C@@H](C)CO)C(=O)c2cc(-c3ccncc3)cnc2O[C@@H]1CN(C)C(=O)c1cccc(F)c1`: the inhibition is 1.35% (inactive).

With `C[C@H](CO)N1C[C@H](C)[C@H](CN(C)Cc2ccc(C(=O)O)cc2)Oc2ncc(-c3ccccc3)cc2C1=O`, the inhibition is -1.47% (inactive).

`COCC(=O)N1CC(=O)N2[C@H](CO)[C@@H](c3ccc(C#CC4CCCC4)cc3)[C@H]2C1`: the inhibition is -0.852% (inactive).

Consider `COc1ccc(C(=O)COC(=O)c2ccc([N+](=O)[O-])s2)cc1OC`, for which the inhibition was 0.899% (inactive).

For `CCO[C@@H]1OC(C(=O)N2CCOCC2)=C[C@H](C)[C@H]1CCCO`, the inhibition was -0.276% (inactive).
